One may read the residual activity as the signal under treatment as a percentage of the control signal.

Experimental findings from ChEMBL document CHEMBL2218924, “A broad activity screen in support of a chemogenomic map for kinase signalling research and drug discovery” (Biochem J, 2013) are described below.

In assay [1] the target is T1, Serine/threonine-protein kinase ULK3 (Homo sapiens) (UniProt Q6PHR2).
T1 sequence (whole entry): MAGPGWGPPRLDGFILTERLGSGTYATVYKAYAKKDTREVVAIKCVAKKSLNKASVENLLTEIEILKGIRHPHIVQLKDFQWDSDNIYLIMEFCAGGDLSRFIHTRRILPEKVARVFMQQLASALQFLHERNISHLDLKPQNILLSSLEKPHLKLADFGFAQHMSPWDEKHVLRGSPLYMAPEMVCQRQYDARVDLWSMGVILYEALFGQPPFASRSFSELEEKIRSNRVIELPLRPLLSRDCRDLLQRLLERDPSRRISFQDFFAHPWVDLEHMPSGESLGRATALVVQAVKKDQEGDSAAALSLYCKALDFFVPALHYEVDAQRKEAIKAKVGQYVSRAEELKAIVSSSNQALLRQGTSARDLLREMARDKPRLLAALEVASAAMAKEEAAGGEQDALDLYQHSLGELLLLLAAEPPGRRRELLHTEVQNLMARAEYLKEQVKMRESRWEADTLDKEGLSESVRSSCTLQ
The note with it: at 1 µM.

The target of assay [2] is T1, Serine/threonine-protein kinase ULK3 (Homo sapiens). The note with it: at 10 µM.
In assay [3] the target is Serine/threonine-protein kinase WNK2 (Homo sapiens) (UniProt Q9Y3S1). The note with it: at 1 µM.
Serine/threonine-protein kinase WNK2 (Homo sapiens), sequence (Q9Y3S1 whole entry): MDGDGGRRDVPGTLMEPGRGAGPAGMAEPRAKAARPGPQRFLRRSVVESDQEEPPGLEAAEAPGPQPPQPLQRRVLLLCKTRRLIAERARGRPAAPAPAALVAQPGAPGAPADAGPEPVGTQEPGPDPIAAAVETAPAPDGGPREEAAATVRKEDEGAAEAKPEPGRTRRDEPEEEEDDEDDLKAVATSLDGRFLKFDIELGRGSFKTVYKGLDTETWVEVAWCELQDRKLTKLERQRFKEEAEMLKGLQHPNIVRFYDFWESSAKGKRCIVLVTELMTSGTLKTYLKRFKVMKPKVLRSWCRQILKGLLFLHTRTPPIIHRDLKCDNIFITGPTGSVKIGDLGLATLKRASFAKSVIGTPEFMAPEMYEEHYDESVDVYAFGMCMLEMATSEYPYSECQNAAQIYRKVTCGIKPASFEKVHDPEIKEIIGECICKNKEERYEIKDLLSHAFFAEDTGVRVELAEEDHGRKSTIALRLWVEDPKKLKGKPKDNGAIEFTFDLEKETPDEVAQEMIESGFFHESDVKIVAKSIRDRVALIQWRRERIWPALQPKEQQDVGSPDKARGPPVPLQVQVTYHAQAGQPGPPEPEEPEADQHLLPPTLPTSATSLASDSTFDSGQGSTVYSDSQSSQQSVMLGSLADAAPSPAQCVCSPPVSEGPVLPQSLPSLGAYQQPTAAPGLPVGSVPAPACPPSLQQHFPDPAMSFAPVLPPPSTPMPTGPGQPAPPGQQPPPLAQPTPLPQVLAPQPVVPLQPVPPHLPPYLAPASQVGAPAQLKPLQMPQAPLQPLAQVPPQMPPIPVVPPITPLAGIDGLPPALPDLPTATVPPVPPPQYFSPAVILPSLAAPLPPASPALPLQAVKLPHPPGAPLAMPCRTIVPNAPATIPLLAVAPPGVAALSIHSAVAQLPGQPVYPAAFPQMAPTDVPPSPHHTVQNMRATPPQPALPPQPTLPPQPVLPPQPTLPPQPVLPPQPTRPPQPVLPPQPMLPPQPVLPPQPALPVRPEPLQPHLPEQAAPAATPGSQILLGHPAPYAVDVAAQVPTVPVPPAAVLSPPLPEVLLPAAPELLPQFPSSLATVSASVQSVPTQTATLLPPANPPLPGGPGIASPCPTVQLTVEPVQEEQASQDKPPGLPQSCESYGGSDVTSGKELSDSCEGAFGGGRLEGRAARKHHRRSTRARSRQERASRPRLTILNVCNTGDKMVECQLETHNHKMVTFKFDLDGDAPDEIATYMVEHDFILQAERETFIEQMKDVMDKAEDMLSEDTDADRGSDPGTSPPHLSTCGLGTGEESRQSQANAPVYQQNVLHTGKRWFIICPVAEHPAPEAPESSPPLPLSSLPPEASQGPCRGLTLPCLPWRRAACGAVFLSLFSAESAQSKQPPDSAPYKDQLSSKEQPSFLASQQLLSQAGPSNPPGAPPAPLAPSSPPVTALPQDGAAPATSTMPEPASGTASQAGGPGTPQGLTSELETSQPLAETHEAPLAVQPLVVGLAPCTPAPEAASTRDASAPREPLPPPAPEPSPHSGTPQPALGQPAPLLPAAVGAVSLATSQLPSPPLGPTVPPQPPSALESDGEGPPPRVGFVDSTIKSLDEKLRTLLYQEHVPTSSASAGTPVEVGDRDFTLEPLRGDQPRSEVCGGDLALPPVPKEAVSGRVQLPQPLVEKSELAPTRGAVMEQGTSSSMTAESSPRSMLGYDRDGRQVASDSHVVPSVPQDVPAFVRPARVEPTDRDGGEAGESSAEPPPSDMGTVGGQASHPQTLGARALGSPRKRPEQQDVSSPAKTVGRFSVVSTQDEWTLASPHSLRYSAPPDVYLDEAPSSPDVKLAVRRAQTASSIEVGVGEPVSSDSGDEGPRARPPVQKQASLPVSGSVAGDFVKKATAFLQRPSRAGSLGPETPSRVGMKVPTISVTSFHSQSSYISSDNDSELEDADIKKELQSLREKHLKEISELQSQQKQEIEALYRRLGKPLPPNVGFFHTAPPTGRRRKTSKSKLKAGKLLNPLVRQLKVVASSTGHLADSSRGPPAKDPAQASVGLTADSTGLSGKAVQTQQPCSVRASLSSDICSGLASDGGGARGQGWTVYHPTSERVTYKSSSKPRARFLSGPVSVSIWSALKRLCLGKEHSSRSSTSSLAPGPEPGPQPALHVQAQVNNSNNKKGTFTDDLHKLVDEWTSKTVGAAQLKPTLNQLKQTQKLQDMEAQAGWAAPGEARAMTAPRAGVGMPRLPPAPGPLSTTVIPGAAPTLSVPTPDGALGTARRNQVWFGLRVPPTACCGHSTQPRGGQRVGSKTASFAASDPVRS
The target is the same in assay [4]. The following applies: at 10 µM.
Assay [5] deals with Serine/threonine-protein kinase WNK3 (Homo sapiens) (UniProt Q9BYP7). The following applies: at 1 µM.
Serine/threonine-protein kinase WNK3 (Homo sapiens), sequence (Q9BYP7 whole entry): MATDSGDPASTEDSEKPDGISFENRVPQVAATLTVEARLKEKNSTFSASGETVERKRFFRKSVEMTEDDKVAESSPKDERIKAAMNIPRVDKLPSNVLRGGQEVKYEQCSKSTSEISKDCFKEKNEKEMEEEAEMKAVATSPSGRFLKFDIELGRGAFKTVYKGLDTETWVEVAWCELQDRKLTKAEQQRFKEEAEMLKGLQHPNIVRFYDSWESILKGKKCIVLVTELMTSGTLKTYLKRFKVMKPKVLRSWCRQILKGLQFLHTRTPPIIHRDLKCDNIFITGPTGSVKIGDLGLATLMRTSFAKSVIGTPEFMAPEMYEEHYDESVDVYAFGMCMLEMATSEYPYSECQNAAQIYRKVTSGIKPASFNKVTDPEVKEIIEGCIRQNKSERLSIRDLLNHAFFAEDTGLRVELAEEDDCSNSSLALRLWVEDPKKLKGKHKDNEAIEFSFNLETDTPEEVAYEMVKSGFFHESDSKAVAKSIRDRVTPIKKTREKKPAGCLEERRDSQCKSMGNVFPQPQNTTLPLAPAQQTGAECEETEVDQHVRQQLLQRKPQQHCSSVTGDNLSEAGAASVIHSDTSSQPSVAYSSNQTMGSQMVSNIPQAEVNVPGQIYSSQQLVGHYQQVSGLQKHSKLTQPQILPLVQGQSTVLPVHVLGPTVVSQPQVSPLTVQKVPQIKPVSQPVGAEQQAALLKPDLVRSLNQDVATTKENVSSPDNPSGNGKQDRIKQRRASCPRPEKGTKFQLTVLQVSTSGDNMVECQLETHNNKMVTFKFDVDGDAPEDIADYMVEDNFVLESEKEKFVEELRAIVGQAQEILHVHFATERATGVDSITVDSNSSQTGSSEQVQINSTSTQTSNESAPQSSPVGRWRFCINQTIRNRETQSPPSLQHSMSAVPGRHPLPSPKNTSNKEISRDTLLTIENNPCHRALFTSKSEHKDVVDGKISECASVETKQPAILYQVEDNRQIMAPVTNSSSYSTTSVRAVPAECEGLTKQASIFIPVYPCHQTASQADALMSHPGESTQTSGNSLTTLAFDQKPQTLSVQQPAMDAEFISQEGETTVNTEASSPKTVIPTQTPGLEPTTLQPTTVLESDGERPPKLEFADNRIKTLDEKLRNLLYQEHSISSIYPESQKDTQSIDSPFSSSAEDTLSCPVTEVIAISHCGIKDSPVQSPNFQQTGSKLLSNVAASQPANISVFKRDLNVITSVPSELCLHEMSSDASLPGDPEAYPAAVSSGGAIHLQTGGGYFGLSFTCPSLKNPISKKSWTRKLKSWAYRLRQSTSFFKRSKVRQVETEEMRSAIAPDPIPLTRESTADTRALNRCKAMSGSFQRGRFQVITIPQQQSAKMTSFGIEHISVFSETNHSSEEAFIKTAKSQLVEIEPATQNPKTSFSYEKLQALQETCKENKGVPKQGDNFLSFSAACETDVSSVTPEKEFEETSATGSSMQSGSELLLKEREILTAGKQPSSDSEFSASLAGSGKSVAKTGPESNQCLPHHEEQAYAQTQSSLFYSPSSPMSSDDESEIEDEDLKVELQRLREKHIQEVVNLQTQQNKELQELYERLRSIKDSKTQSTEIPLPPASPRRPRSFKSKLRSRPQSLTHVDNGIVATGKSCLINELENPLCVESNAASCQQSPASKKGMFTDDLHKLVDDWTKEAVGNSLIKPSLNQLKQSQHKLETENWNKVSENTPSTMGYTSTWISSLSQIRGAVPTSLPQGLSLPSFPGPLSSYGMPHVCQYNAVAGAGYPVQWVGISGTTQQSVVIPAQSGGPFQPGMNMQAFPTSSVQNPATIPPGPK
Assay [6] has the same target. The note with it: at 10 µM.
Assay [7] addresses T2, Serine/threonine-protein kinase ULK2 (Homo sapiens) (UniProt Q8IYT8).
T2 sequence (whole entry): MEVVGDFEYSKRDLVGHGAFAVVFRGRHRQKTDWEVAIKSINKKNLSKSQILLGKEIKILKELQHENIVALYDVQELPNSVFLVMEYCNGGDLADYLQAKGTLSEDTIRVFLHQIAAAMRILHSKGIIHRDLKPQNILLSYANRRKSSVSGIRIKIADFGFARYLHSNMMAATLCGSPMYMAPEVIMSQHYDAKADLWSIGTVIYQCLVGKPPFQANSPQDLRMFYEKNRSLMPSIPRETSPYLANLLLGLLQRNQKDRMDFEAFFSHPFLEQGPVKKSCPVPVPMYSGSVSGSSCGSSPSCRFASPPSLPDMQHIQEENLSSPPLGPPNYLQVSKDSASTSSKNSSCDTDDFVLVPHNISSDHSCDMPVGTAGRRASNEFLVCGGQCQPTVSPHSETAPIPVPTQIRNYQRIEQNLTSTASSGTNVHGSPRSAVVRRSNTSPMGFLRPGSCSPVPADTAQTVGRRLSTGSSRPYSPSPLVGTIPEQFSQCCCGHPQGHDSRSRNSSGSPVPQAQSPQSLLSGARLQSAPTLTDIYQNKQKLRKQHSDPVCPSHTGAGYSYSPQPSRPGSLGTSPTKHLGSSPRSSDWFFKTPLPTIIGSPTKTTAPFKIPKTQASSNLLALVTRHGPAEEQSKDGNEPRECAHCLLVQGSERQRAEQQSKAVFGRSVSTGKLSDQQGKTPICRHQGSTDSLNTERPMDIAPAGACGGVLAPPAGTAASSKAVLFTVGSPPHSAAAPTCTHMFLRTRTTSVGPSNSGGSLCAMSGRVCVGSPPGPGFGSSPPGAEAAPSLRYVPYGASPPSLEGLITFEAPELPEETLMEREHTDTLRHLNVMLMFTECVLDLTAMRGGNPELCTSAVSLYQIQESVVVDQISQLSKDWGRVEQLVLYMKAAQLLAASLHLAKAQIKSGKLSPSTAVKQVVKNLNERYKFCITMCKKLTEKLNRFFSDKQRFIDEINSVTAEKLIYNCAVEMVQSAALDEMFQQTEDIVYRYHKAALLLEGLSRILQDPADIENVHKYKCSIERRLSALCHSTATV
The following applies: at 1 µM.

Assay [8] deals with T2, Serine/threonine-protein kinase ULK2 (Homo sapiens). The note with it: at 10 µM.
Assay [9] concerns the target Serine/threonine-protein kinase VRK2 (Homo sapiens) (UniProt Q86Y07). The note with it: at 10 µM.
Assay [10] has the same target. The note with it: at 1 µM.

Structures are written as SMILES.

Serine/threonine-protein kinase VRK2 (Homo sapiens), sequence (Q86Y07 whole entry): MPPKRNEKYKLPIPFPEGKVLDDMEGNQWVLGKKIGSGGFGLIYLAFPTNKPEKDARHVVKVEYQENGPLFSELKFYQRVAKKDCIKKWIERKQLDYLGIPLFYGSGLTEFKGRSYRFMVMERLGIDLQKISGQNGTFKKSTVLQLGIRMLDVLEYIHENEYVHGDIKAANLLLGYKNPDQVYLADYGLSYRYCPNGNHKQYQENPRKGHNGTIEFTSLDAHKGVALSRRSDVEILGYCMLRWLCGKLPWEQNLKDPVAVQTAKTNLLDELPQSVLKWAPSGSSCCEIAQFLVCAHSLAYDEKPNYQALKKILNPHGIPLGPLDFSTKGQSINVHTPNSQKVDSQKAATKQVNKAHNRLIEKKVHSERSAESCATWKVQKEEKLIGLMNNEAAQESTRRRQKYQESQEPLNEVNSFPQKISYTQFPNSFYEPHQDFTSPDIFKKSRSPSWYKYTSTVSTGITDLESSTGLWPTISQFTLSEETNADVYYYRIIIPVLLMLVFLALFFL

In the case of `O=C1NC(=O)c2c1c1c3ccccc3n3c1c1c2c2ccccc2n1C1CCC3O1`, the residual activity in [1] is 58%; in assay [2], 58%; in assay [3], 100% (inactive); in assay [4] it was 99%; in [5] it was 94% (inactive); in assay [6], 90%.
Turning to `COc1ccc2c(c1)/C(=C/c1cnc[nH]1)C(=O)N2`, the residual activity in assay [7] amounted to 81%; in assay [8] it was 23%; in [1] it was 80%; in assay [2], 23%; in assay [9], 66%; in [6], 96%.
Turning to `CCn1cnc2c(Nc3cccc(Cl)c3)nc(N[C@@H]3CCCC[C@@H]3N)nc21`, the residual activity in [7] is 54%; in assay [8] it was 15%; in assay [1], 40%; in assay [2] it was 8%; in assay [10] it was 94% (inactive); in assay [9] it was 48%. Also, the residual activity is 88% (inactive) in assay [3], 45% in assay [4], 87% (inactive) in assay [5] and 56% in [6].
For the compound `c1cc(-c2cnn3cc(-c4ccc(OCCN5CCCCC5)cc4)cnc23)ccn1`, the residual activity in assay [7] is 50%; in assay [8] it was 17%; in [1], 84%; in [2], 48%; in [10] it was 119% (inactive).
As for `COC(=O)[C@@]1(O)C[C@H]2O[C@]1(C)n1c3ccccc3c3c4c(c5c6ccccc6n2c5c31)C(=O)NC4`, the residual activity in [7] was 7%; in assay [8] it was 0%; in assay [1], 0%; in assay [2], 1%; in assay [10], 100% (inactive); in assay [9] it was 101%. The residual activity was 63% (inactive) in assay [3], 12% in assay [4], 70% (inactive) in [5] and 8% in assay [6].
As for `O=[N+]([O-])/C=C/c1ccc2c(c1)OCO2`, the residual activity was 102% in [7]; 92% in assay [8]; 111% in [1]; 91% in [2]; 101% (inactive) in [10]; 91% in assay [9]. Moreover, the residual activity in assay [3] was 109% (inactive); in assay [4] it was 88%; in assay [5], 88% (inactive); in [6], 94%.
Regarding `N/C(=N\[N+](=O)[O-])N/N=C\c1ccc(-c2cccc([N+](=O)[O-])c2)o1`, the residual activity in assay [1] was 92%; in [2], 88%.
For `CC(C)[C@H](CO)Nc1nc(Nc2cccc(Cl)c2)c2ncn(C(C)C)c2n1`, the residual activity in [7] was 83%; in assay [8], 39%; in [1], 39%; in assay [2] it was 7%; in assay [10], 85% (inactive); in assay [9] it was 30%. The residual activity in assay [3] was 91% (inactive); in [4], 46%; in assay [5], 82% (inactive); in assay [6], 51%.
`COc1ccc2c(c[n+](C)c3c4cc5c(cc4ccc23)OCO5)c1OC`: the residual activity was 94% in [8]; 96% in assay [2]; 110% (inactive) in [10]; 91% in [9]; 76% in [4]; 84% in assay [6].
Turning to `CN[C@@H]1C[C@H]2O[C@@](C)([C@@H]1OC)n1c3ccccc3c3c4c(c5c6ccccc6n2c5c31)C(=O)NC4`, the residual activity in assay [7] is 2%; in assay [8], 0%; in assay [10] it was 108% (inactive); in assay [9] it was 90%; in [3] it was 92% (inactive); in assay [4] it was 30%. Also, the residual activity in assay [5] is 88% (inactive).
On to `C[S+]([O-])c1ccc(-c2nc(-c3ccc(F)cc3)c(-c3ccncc3)[nH]2)cc1` (centres undefined), for which the residual activity is 120% in assay [7]; 101% in [8]; 104% in [1]; 104% in assay [2]; 114% (inactive) in [10]; 96% in [9]. The residual activity was 117% (inactive) in [3], 101% in assay [4], 110% (inactive) in assay [5] and 100% in assay [6].
Regarding `COc1cc(OC)c(/C=C2\C(=O)Nc3ccccc32)c(OC)c1`, the residual activity in assay [8] is 99%; in [1], 95%; in assay [2], 95%; in assay [10] it was 83% (inactive); in assay [9] it was 32%; in [3] it was 89% (inactive). In addition, the residual activity was 78% in assay [4], 93% (inactive) in assay [5] and 83% in assay [6].
As to `COc1cc2ncnc(Nc3ccc(OCc4ccccc4)cc3)c2cc1OC`, the residual activity in [7] is 102%; in [8], 93%; in assay [1], 104%; in assay [2] it was 69%; in [10], 112% (inactive); in assay [9], 97%. For the same compound, the residual activity is 93% (inactive) in [3], 55% in [4], 95% (inactive) in assay [5] and 64% in assay [6].
`CC(C)(C)c1cc(C=C(C#N)C#N)cc(Br)c1O`: the residual activity in [7] is 113%; in assay [8], 112%; in assay [1], 110%; in assay [2] it was 99%; in [10], 101% (inactive); in assay [9] it was 105%. The residual activity in assay [3] is 114% (inactive); in [4], 114%; in assay [5], 111% (inactive); in assay [6], 105%.
In the case of `CCc1nc(-c2ccc(OC)cc2)[nH]c1-c1ccncc1`, the residual activity was 115% in assay [7]; 105% in assay [8]; 113% (inactive) in [10]; 101% in assay [9]; 112% (inactive) in assay [3]; 100% in [4]. In addition, the residual activity in assay [6] was determined as 108%.
With `O=C1c2ccccc2-c2nc3nnnn3nc21`, the residual activity in assay [7] is 110%; in assay [8], 103%; in [10], 116% (inactive); in assay [9], 102%; in assay [5], 115% (inactive); in assay [6], 103%.
With `O=C1Nc2ccc3ncsc3c2/C1=C/c1c[nH]cn1`, the residual activity was 37% in [7]; 6% in [8]; 42% in assay [1]; 7% in assay [2]; 75% (inactive) in assay [10]; 26% in [9]. For the same compound, the residual activity is 89% (inactive) in assay [3], 57% in assay [4], 84% (inactive) in assay [5] and 67% in [6].
In the case of `O=c1[nH]c2ccccc2n1C1CCN(Cc2ccc(-c3nc4cc5[nH]cnc5cc4nc3-c3ccccc3)cc2)CC1`, the residual activity in [7] is 108%; in assay [8] it was 106%; in assay [1], 100%; in assay [2], 95%; in assay [10], 109% (inactive); in [9], 93%. Moreover, the residual activity was 117% (inactive) in assay [3], 83% in assay [4], 116% (inactive) in [5] and 85% in assay [6].
